Drawing on PubChem BioAssay AID1565 (Sanford-Burnham Center for Chemical Genomics, 2009), this text covers inhibition for 63 molecules.

About 3,200 (1.1%) of roughly 290,000 compounds were called active. The sample holds actives, similar compounds and a random draw of the others, so the mix is not that of the screen. Rule as the data show it: active = inhibition above about 60%; inactive = the rest.

Sequence of Phosphoethanolamine/phosphocholine phosphatase (Homo sapiens) (Q8TCT1 whole entry, looked up): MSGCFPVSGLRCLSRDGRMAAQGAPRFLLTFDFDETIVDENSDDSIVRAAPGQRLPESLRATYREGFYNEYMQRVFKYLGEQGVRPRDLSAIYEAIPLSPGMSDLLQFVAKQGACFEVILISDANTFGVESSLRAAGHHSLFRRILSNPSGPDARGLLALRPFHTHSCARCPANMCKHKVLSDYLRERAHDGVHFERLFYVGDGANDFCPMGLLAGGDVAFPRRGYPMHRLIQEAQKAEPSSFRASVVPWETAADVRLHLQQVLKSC

This test addresses Phosphoethanolamine/phosphocholine phosphatase (Homo sapiens) (UniProt Q8TCT1). Nature of the test: PubChem AID 1565. The note with it: recombinant PHOSPHO1, absorbance phosphatase assay; at 13.3 µM; active compounds read high.
Consider `COCCCC1CCN(C(=O)C2CCC(=O)N(C3CCCCCC3)C2)CC1` (stereo not drawn), for which the inhibition is 26.5% (inactive).

Take `COc1ccc(-n2cnnc2SCC(=O)Nc2cccc([N+](=O)[O-])c2)cc1`: the inhibition was -3.1% (inactive).

With `Cc1ccc(C(=O)N(CC(=O)NC2CCCC2)c2ccc(F)cc2)s1`, the inhibition was 40.5% (inactive).

For `CN1CCN(/N=C/c2ccc(-c3ccc([N+](=O)[O-])cc3)o2)CC1`, the inhibition was 17.9% (inactive).

In the case of `Cc1cccc(NS(=O)(=O)c2ccc(C(=O)NCC(C)(C)N3CCOCC3)cc2)c1C`, the inhibition is 65.4% (active).

Regarding `COC(=O)[C@@H](Cc1ccccc1)NC(=O)NCCc1ccccc1`, the inhibition was 34% (inactive).

For `COc1cc(C(=S)N2CCOCC2)ccc1O`, the inhibition is 3.5% (inactive).

Consider `Cc1cc(=O)[nH]c(S)c1C#N`, for which the inhibition is 71.4% (active).

With `COC(=O)C1=C(C)NC(=O)/C1=C/c1ccc(CNS(=O)(=O)c2ccc(C)cc2)o1`, the inhibition was 41.2% (inactive).

Turning to `CC1CCN(C(=S)NC(=O)c2ccccc2Br)CC1`, the inhibition is 17.4% (inactive).

Turning to `Nc1ccc(C(=O)Nc2ccccc2N)cc1`, the inhibition was 8.3% (inactive).

As for `O=C(Cc1ccccc1)NNS(=O)(=O)c1ccc([N+](=O)[O-])cc1`, the inhibition is 6.7% (inactive).

In the case of `CSc1ccc(S(=O)(=O)N2CCC(C(=O)NCCc3ccccc3)CC2)cc1`, the inhibition was 13.8% (inactive).

On to `Cc1ccccc1N1CCN(C2CCCN(C(=O)c3cn4c(C)cccc4n3)C2)CC1` (stereo not drawn), for which the inhibition was 22.3% (inactive).

Regarding `CC1CCN(C(=O)/C(=C\c2ccccc2F)NC(=O)c2ccccc2)CC1`, the inhibition was 18.7% (inactive).

Consider `Cc1ccccc1-c1n[nH]c(=S)n1/N=C/c1ccc(-c2ccccc2Br)o1`, for which the inhibition is -60.1% (inactive).

For `Cn1nccc1NS(=O)(=O)c1ccc(F)cc1`, the inhibition is 69.9% (active).

Take `CSc1ccc(CNC(=O)c2ccc(NC(=O)C3=CSCCO3)cc2)cc1`: the inhibition is 69% (active).

As to `CCCNC(=O)COc1coc(CN2CCN(Cc3ccccc3)CC2)cc1=O`, the inhibition was 36% (inactive).

Regarding `CCN(CC)C(=O)c1sc2nc(-c3ccccc3)ccc2c1N`, the inhibition was 21.4% (inactive).

Regarding `Cc1nn(C)cc1CNC(=O)Nc1ccc(Cl)cc1`, the inhibition was 8% (inactive).

As to `CN(Cc1c(F)cccc1Cl)S(=O)(=O)c1cccs1`, the inhibition was -15.8% (inactive).

Regarding `Cc1ccc(S(=O)(=O)Nc2nc3ccccc3nc2N2CCc3ccccc3C2)cc1`, the inhibition was 10.5% (inactive).

On to `CCOC(=O)N1CCN(Cc2nc(Cc3cccc(C(F)(F)F)c3)no2)CC1`, for which the inhibition was 34.6% (inactive).

For the molecule `O=C(Nc1ccc([N+](=O)[O-])cc1)OCCc1ccccn1`, the inhibition is 17.9% (inactive).

Consider `O=C(CNc1cccc(S(=O)(=O)N2CCCCC2)c1)Nc1ccccc1F`, for which the inhibition is 42.8% (inactive).

With `Cc1sc2ncn(CC(=O)NCCCC(=O)N3CCN(c4ccccc4F)CC3)c(=O)c2c1C`, the inhibition is 2.2% (inactive).

`Cn1c(=O)oc2cc(S(=O)(=O)NCCC(=O)NCc3ccccc3Cl)ccc21`: the inhibition is 75.4% (active).

As for `CC(=O)N1c2ccc(S(=O)(=O)N3CCCC(C(=O)NCc4ccc(Cl)cc4)C3)cc2CC1C` (stereo not drawn), the inhibition is 42.6% (inactive).

As for `O=C(CN1CCN(c2ccccc2)CC1)Nc1ccc(F)cc1`, the inhibition is 27% (inactive).

Turning to `CCCCCN(C(=O)CCC(=O)OCC(=O)NCc1ccc(OC)cc1)c1c(N)n(CCCC)c(=O)[nH]c1=O`, the inhibition was 36.6% (inactive).

Consider `Cc1ccc(NC(=O)CCC(=O)N/N=C/c2ccco2)c(C)c1`, for which the inhibition was -4.9% (inactive).

As to `CCn1c(SCC(=O)c2ccc(Cl)s2)nnc1-c1cccs1`, the inhibition was 31.9% (inactive).

For the molecule `COc1ccc(C2CC(=O)NC(=O)C2)cc1`, the inhibition was 22.9% (inactive).

`Cc1ccnc(NC(=O)C(C)N2C(=O)c3ccccc3C2=O)c1` (stereo not drawn): the inhibition is 60% (active).

Take `Cc1ccc(NC(=S)Nc2ccc(F)cc2)cc1`: the inhibition is 19.2% (inactive).

On to `CCOC(=O)c1sc(=S)n2c1[nH]c(=O)c1ccc(C(=O)OC)cc12`, for which the inhibition was 98.7% (active).

In the case of `CCOC(=O)N1CCN(C(c2cccnc2)c2ccc3cccnc3c2O)CC1` (stereo not drawn), the inhibition was 96.9% (active).

For the molecule `OC(CNCCc1ccc(Cl)cc1Cl)COc1ccccc1` (stereo not drawn), the inhibition is 46.3% (inactive).

With `O=C(NCc1ccc(Cl)cc1)NCc1ccc(Cl)cc1`, the inhibition is 42.1% (inactive).

In the case of `COCCNC(=O)c1ccc2nc(Cc3ccc(OC)c(OC)c3)oc2c1`, the inhibition was -8.2% (inactive).

Regarding `CS(=O)(=O)NCc1ccc(C(=O)NCc2ccccc2)cc1`, the inhibition is -10% (inactive).

`O=C(NC(c1ccccc1)c1ccccc1)N1CCN(CCO)CC1`: the inhibition was -22.1% (inactive).

On to `CCCCn1c(=S)[nH]c2ccccc2c1=O`, for which the inhibition was -12.1% (inactive).

`Fc1ccc(OCc2nn3c(Cn4nnc5ccccc54)nnc3s2)cc1`: the inhibition was 82.3% (active).

Take `O=C(COc1ccc(S(=O)(=O)N2CCOCC2)cc1Cl)N1CCOCC1`: the inhibition is 19% (inactive).

Turning to `Cc1ccc(S(=O)(=O)N2CCN=C2SCc2c(F)cccc2Cl)cc1`, the inhibition is 22.6% (inactive).

Take `CCCn1c(C2CCCN2c2nc(-c3ccc(OC)cc3)cs2)nc2ccccc21` (stereo not drawn): the inhibition was -1.7% (inactive).

Take `O=C(COC(=O)/C=C/c1cccs1)NC1CCCCC1`: the inhibition was 51% (inactive).

For `O=C(CSc1nnc2scc(-c3ccc(F)cc3)n12)NCc1ccco1`, the inhibition is 67.4% (active).

As to `Oc1ccc(C2Nc3cccc4cccc(c34)N2)cc1`, the inhibition is 14.1% (inactive).

Regarding `CC(C)(CNC(=O)c1ccc(Cl)c(S(=O)(=O)N2CCc3ccccc3C2)c1)N1CCOCC1`, the inhibition is 38.5% (inactive).

`CC1CC(C)CN(c2ccc(S(=O)(=O)N3CCOCC3)cc2)C1` (stereo not drawn): the inhibition is 33.4% (inactive).

For the molecule `CN(C)c1cccc(C(=O)N2CCC(n3nccc3NC(=O)C3CCOC3)CC2)c1` (stereo not drawn), the inhibition was 27.6% (inactive).

With `CCCNC(=O)CCn1nc(-c2ccccc2)c2ccccc2c1=O`, the inhibition is 19.9% (inactive).

On to `CCCC(C)NC(=O)C1CCN(C(=O)C2CC(=O)N(c3ccc(C)cc3)C2)CC1` (stereo not drawn), for which the inhibition is 14.2% (inactive).

As to `O=C(OCCN1C(=O)c2ccccc2C1=O)Oc1ccccc1`, the inhibition is 22.3% (inactive).

`CCCCNC(=O)CSc1nc2ccc(NC(=O)CSc3nnc(COc4ccccc4C)n3C)cc2s1`: the inhibition is 74.2% (active).

`CCCCNC(=O)c1cn(CC)c2cc(N3CCN(C(=O)c4ccco4)CC3)c(F)cc2c1=O`: the inhibition was 12.7% (inactive).

`CC(C)CCOc1ccc(C(=O)C[N+]2(C)CCOCC2)cc1`: the inhibition was 90.6% (active).

For the molecule `Cc1cccc(N=C2NN=C(c3c[nH]c4ccccc34)CS2)c1`, the inhibition is -2% (inactive).

As for `COc1ccccc1NC(=O)CSc1nnc(C)n1CC1CCCO1` (stereo not drawn), the inhibition was 2.5% (inactive).

On to `Cc1cc(-c2ccc(C)c(S(=O)(=O)Nc3ccc(S(N)(=O)=O)cc3)c2)on1`, for which the inhibition was 44.5% (inactive).

As usually defined, the inhibition is the change of the read-out against control, counted positive when it falls.
